What all share (assay type): functional
Assay [1] concerns Plasmodium falciparum. Nature of the assay: GSK_TCMDC: Inhibition of Plasmodium falciparum 3D7 in whole red blood cells, using parasite LDH activity as an index of growth. Test compounds present at 2uM.
Assay [2] deals with Plasmodium falciparum. Nature of the assay: GSK_TCMDC: Inhibition of Plasmodium falciparum Dd2 in whole red blood cells, using parasite LDH activity as an index of growth. Test compounds present at 2uM.
In the next assay the test system is HepG2. Description: GSK_TCMDC: Percent inhibition of human HepG2 cell line. Test compounds present at 10uM.

Turning to `CS(=O)(=O)N1CC2(CCN(CCC(NC(=O)NCc3ccc(Cl)c(Cl)c3)c3ccc(Cl)c(Cl)c3)CC2)c2ccccc21` (stereo not given), the Inhibition amounted to 89% in the assay on Plasmodium falciparum [1], 59% in the assay on Plasmodium falciparum [2] and 19% in the assay on HepG2.
As to `CC(C)(CNCc1ccccc1)c1nc(-c2ccc(Cl)c(O)c2)c(-c2ccncc2)[nH]1.Cl`, the Inhibition in the assay with Plasmodium falciparum [1] came out at 100%; in the assay on Plasmodium falciparum [2] it was 99%; in the assay with HepG2 it was 77%.
For `CC(C)(C)c1cc(C(=O)Nc2ccc(C(=N)N)cc2)c(O)c(C(C)(C)C)c1.O=C(O)C(F)(F)F`, the Inhibition in the assay on Plasmodium falciparum [1] was determined as 100%; in the assay with Plasmodium falciparum [2] it was 88%; in the assay with HepG2 it was 4%.
In the same order, the values of `CCCCCCCNc1cc(C)nc2ccc(OC)cc12.Cl` are 100%, 100% and 30%.
Turning to `CC(C)(C)COc1ccc2c(N)n[nH]c2c1.Cl`, the values for the Inhibition in the assay with Plasmodium falciparum [1], in the assay with Plasmodium falciparum [2] and in the assay with HepG2 were 90%, 8% and 31%, respectively.
Turning to `Cc1cc(N[C@@H](Cc2ccccc2)C(=O)NCCOc2ccccc2)nc(Nc2ccccc2)n1.O=C(O)C(F)(F)F`, the Inhibition is 100% in the assay with Plasmodium falciparum [1], 63% in the assay on Plasmodium falciparum [2] and 2% in the assay with HepG2.
For `C/C=C/COc1ccc(-c2c(C)[nH]c(C)c(Cl)c2=O)cc1`, the Inhibition in the assay on Plasmodium falciparum [1] was 97%; in the assay on Plasmodium falciparum [2], 97%; in the assay on HepG2, 0%.
With `COc1c(C2CCN(CCCCNC(=O)c3ccc(-c4ccc(C#N)cc4)cc3)CC2)ccc2c1C(C)(C)CCC2(C)C`, the Inhibition in the assay on Plasmodium falciparum [1] turned out to be 100%; in the assay on Plasmodium falciparum [2], 86%; in the assay on HepG2, 98%.
In the case of `O=C(Nc1ccc(OC(F)(F)F)cc1)NC1CCN(c2ccnc3ccccc23)C1.O=C(O)C(F)(F)F` (stereo not given), the Inhibition is 100% in the assay on Plasmodium falciparum [1], 89% in the assay on Plasmodium falciparum [2] and 25% with HepG2.
`Clc1ccc(CNc2nc(NCCc3c[nH]cn3)nc(NC3CCCCC3)n2)cc1`: the Inhibition with Plasmodium falciparum [1] is 100%; in the assay with Plasmodium falciparum [2], 1%; with HepG2, 0%.

The values above are taken from ChEMBL document CHEMBL1157539, “Thousands of chemical starting points for antimalarial lead identification” (Nature, 2010).
